Experimental data: PubChem BioAssay (EPA / NIEHS)
Results filed as inconclusive are left out. Calls of active or inactive are those of the source. Rule for the calls: active = hit-call score of the fitted dose curve at least 0.9, where 1 is the maximum; inconclusive = response in the unintended direction; inactive = score below 0.9.

Key:
[1] = biological target: rat CYP2C11, Cyp2c11 (gene 29277) (UniProt P08683); assay: NVS_ADME_rCYP2C11: NovaScreen (NVS) CYP450-related Enzyme Activity (ADME) Assay for rat CYP2C11 (AID 2283118)
Chain of rat CYP2C11, Cyp2c11 (gene 29277) (P08683 whole entry, looked up): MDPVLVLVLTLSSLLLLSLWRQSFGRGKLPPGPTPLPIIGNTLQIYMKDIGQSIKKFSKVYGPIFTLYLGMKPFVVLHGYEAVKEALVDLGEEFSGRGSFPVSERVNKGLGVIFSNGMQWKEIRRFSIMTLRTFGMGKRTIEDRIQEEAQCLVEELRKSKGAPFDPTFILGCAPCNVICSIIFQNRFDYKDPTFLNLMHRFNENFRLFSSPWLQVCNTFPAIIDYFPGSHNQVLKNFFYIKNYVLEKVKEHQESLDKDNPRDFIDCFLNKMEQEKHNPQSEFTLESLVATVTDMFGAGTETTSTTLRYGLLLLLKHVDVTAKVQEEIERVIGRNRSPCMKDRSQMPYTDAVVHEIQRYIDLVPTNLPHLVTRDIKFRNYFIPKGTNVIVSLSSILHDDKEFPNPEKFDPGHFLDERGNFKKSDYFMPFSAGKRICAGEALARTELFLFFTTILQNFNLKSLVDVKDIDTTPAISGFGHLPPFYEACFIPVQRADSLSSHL
Outline: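 Cell-free recombinant rat enzyme with fluorescent substrate; readout 0.33 h after dosing, loss of signal versus acetonitrile control. Initial duplicate single-point at 10 uM; actives rerun in concentration series.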

[2] = biological target: rat CYP2C12, Cyp2c12 (gene 25011) (UniProt P11510); assay: NVS_ADME_rCYP2C12: NovaScreen (NVS) CYP450-related Enzyme Activity (ADME) Assay for rat CYP2C12 (AID 2283119)
Chain of rat CYP2C12, Cyp2c12 (gene 25011) (P11510 whole entry, looked up): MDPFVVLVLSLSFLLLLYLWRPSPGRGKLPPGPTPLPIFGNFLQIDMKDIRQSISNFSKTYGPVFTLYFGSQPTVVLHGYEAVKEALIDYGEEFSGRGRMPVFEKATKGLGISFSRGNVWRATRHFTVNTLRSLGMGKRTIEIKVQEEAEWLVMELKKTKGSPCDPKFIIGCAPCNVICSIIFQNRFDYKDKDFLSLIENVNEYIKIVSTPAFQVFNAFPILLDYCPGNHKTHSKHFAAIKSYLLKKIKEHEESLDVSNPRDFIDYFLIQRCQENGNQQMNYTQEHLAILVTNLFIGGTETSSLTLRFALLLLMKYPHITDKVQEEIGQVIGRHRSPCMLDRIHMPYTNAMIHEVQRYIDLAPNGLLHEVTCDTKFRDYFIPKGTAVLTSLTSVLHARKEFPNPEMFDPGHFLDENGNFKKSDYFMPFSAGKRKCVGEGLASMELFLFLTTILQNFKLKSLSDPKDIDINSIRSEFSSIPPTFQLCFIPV
Procedure: (§1) NVS_ADME_rCYP2C12 is a biochemical, single-readout assay that uses extracted gene-proteins in a cell-free assay. Measurements were taken 0.5 hour after chemical dosing in a 96-well plate.NVS_ADME_rCYP2C12 is one of one assay component(s) measured or calculated from the NVS_ADME_rCYP2C12 assay. It is designed to make measurements of enzyme activity, a form of enzyme reporter, as detected with fluorescence intensity signals by Fluorescence technology.Data from the assay component NVS_ADME_rCYP2C12 was analyzed into 1 assay endpoint. This assay endpoint, NVS_ADME_rCYP2C12, was analyzed in the positive analysis fitting direction relative to Acetonitrile as the negative control and baseline of activity. Using a type of enzyme reporter, loss-of-signal activity can be used to understand changes in the enzymatic activity as they relate to the gene Cyp2c12. Furthermore, this assay endpoint can be referred to as a primary readout, because this assay has produced multiple assay endpoints where this one serves a enzymatic activity function. To generalize the intended target to other relatable targets, this assay endpoint is annotated to the cyp intended target family, where the subfamily is xenobiotic metabolism.
Binding assays used specific radioligands (tritiated, iodinated) with non-radioactive competitive displacement ligands in agonist or antagonist protocols (as indicated) and various reference compounds and inhibitors to titrate specific binding to receptors and transporters. Most enzyme assays (CYPs, kinases, phosphatases, proteases, HDACs) used recombinant protein and specific substrates (fluorescence mostly, some colorimetric and radioactive) and inhibitors, followed by a biochemical separation of substrate and product. All assays for the biochemical HTS were initially run in duplicate at a single concentration (10 uM for CYP450 assays and 25 uM for all others). […] Each assay was run with positive and negative controls, and concurrent controls on every plate. The follow-up (secondary) screen tested active chemical-pairs in concentration series, as well as a few additional assays not tested in the primary screen, some selected negative inactives, and several cases re-run in the concentration series for confirmatory purposes.

rat CYP2C6, gene 293989 = assay: NVS_ADME_rCYP2C6: NovaScreen (NVS) CYP450-related Enzyme Activity (ADME) Assay for rat CYP2C6 (AID 2283120)
Outline: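 Cell-free recombinant rat CYP2C6 with fluorogenic substrate, read by fluorescence 1 h after dosing; acetonitrile as negative control. Primary screen at 10 uM in duplicate, actives then in concentration-response up to 20 uM.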

[3] = biological target: rat CYP2C13, Cyp2c13 (gene 171521) (UniProt P20814); assay: NVS_ADME_rCYP2C13: NovaScreen (NVS) CYP450-related Enzyme Activity (ADME) Assay for rat CYP2C13 (AID 2283121)
Chain of rat CYP2C13, Cyp2c13 (gene 171521) (P20814 whole entry, looked up): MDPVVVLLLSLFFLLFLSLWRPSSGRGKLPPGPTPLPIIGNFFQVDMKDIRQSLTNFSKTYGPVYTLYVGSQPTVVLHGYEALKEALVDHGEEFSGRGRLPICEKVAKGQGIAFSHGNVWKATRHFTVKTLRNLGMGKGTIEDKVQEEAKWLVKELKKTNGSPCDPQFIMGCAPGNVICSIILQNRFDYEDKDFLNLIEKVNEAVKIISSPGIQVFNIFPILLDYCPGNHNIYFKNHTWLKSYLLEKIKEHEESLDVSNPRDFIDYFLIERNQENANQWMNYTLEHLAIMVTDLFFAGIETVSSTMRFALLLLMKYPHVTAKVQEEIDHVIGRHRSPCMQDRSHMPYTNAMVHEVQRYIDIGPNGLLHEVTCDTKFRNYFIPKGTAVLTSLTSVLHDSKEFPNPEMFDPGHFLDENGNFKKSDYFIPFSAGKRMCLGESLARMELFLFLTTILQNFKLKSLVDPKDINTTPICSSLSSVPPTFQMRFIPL
Outline: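 Recombinant rat CYP2C13 with fluorogenic substrate, 0.75 h cell-free incubation; primary screen in duplicate at 10 uM, actives followed in concentration series. Fluorescence loss relative to acetonitrile control indicates inhibition.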

[4] = biological target: rat CYP2D1, Cyp2d1 (gene 266684) (UniProt P10633); assay: NVS_ADME_rCYP2D1: NovaScreen (NVS) CYP450-related Enzyme Activity (ADME) Assay for rat CYP2D1 (AID 2283122)
Chain of rat CYP2D1, Cyp2d1 (gene 266684) (P10633 whole entry, looked up): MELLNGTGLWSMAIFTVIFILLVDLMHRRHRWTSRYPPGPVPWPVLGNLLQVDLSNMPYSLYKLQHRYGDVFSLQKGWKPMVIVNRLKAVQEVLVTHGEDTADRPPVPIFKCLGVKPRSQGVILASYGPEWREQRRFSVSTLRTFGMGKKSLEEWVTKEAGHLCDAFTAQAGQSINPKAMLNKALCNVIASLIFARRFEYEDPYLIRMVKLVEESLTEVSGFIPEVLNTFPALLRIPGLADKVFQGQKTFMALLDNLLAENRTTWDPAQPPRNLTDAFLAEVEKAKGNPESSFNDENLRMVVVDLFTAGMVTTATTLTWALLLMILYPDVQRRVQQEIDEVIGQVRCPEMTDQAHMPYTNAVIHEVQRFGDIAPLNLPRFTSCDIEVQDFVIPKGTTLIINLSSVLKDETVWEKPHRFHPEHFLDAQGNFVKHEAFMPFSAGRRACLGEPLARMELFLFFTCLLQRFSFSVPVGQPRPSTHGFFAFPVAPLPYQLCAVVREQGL
Procedure: as §1, with “NVS_ADME_rCYP2D1” for “NVS_ADME_rCYP2C12”, “0.75” for “0.5”, “plate.NVS_ADME_rCYP2D1” for “plate.NVS_ADME_rCYP2C12”, “NVS_ADME_rCYP2D1,” for “NVS_ADME_rCYP2C12,”, “Cyp2d1.” for “Cyp2c12.”
Binding assays used specific radioligands (tritiated, iodinated) with non-radioactive competitive displacement ligands in agonist or antagonist protocols (as indicated) and various reference compounds and inhibitors to titrate specific binding to receptors and transporters. Most enzyme assays (CYPs, kinases, phosphatases, proteases, HDACs) used recombinant protein and specific substrates (fluorescence mostly, some colorimetric and radioactive) and inhibitors, followed by a biochemical separation of substrate and product. All assays for the biochemical HTS were initially run in duplicate at a single concentration (10 uM for CYP450 assays and 25 uM for all others). Assay-chemical combinations meeting a pre-defined threshold (e.g., 30% inhibition and other criteria defined below) were then run in singleton concentration-response format with maximum concentration of 20 uM for CYPs and 50 uM for all others. Each assay was run with positive and negative controls, and concurrent controls on every plate. The follow-up (secondary) screen tested active chemical-pairs in concentration series, as well as a few additional assays not tested in the primary screen, some selected negative inactives, and several cases re-run in the concentration series for confirmatory purposes.

[5] = biological target: rat CYP2D2, Cyp2d26 (gene 25053) (UniProt P10634); assay: NVS_ADME_rCYP2D2: NovaScreen (NVS) CYP450-related Enzyme Activity (ADME) Assay for rat CYP2D2 (AID 2283124)
Chain of rat CYP2D2, Cyp2d26 (gene 25053) (P10634 whole entry, looked up): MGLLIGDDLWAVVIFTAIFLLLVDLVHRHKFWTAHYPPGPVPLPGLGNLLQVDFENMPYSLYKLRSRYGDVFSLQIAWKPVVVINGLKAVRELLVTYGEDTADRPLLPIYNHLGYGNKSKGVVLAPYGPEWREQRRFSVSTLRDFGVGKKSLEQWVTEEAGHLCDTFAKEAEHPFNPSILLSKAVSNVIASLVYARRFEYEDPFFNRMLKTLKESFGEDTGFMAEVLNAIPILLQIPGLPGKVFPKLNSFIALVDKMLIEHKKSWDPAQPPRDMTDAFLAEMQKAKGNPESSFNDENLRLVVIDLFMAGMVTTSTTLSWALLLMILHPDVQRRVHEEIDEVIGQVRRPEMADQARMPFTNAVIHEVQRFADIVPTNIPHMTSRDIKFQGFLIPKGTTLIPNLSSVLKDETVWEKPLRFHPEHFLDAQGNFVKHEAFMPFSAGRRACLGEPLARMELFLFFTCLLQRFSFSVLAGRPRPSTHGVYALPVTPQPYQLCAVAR
Outline: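 Recombinant rat CYP2D2 in a cell-free fluorogenic activity assay, fluorescence read 0.75 h after dosing. Primary screen in duplicate at 10 uM; actives re-run singly in concentration-response to 20 uM, relative to acetonitrile.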

[6] = biological target: rat CYP3A2, Cyp3a2 (gene 266682) (UniProt P05183); assay: NVS_ADME_rCYP3A2: NovaScreen (NVS) CYP450-related Enzyme Activity (ADME) Assay for rat CYP3A2 (AID 2283128)
Chain of rat CYP3A2, Cyp3a2 (gene 266682) (P05183 whole entry, looked up): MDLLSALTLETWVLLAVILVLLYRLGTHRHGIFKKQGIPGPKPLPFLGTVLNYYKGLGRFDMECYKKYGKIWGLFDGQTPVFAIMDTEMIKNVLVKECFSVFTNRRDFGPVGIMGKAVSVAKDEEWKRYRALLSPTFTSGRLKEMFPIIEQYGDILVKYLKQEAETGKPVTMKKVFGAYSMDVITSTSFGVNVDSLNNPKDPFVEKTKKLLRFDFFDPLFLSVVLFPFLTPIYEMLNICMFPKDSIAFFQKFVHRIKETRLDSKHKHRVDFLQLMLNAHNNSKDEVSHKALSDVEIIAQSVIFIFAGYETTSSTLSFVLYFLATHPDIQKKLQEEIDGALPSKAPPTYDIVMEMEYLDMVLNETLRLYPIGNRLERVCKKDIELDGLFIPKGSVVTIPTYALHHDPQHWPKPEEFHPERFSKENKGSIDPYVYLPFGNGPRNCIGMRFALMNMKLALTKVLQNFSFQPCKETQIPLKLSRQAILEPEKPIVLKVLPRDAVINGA
Outline: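 Cell-free rat CYP3A2 enzyme assay with fluorescent substrate, read 0.5 h after dosing. Primary duplicate screen at 10 uM; actives run in concentration-response up to 20 uM, relative to acetonitrile baseline.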

Caspase-1 (Homo sapiens) = Caspase-1 (Homo sapiens) (UniProt P29466); assay: NVS_ENZ_hCASP1: NovaScreen (NVS) Enzymatic Assay for human Caspase 1 (CASP1) (AID 2283132)
Chain of Caspase-1 (Homo sapiens) (P29466 whole entry, looked up): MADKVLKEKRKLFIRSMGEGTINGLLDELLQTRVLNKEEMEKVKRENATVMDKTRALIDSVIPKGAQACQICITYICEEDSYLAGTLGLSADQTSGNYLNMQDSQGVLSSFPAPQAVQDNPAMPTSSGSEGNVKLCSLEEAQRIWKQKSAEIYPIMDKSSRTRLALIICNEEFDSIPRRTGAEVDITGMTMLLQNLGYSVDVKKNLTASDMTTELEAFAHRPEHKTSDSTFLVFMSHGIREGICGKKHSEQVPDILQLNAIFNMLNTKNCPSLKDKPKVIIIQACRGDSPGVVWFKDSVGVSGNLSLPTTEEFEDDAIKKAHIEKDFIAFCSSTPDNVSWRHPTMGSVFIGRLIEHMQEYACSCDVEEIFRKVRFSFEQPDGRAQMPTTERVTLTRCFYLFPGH
Outline: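 Cell-free enzymatic assay with E. coli-expressed recombinant protein; fluorescence intensity read 1 hour after dosing. Single-concentration duplicate screen at 25 uM, then concentration-response up to 50 uM; activity fitted relative to DMSO, loss of signal meaning inhibition.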

[7] = biological target: human Acetylcholinesterase (AChE), ACHE (gene 43) (UniProt P22303); assay: NVS_ENZ_hAChE: NovaScreen (NVS) Enzymatic Assay for human Acetylcholinesterase (AChE) (AID 2283129)
Chain of human Acetylcholinesterase (AChE), ACHE (gene 43) (P22303 whole entry, looked up): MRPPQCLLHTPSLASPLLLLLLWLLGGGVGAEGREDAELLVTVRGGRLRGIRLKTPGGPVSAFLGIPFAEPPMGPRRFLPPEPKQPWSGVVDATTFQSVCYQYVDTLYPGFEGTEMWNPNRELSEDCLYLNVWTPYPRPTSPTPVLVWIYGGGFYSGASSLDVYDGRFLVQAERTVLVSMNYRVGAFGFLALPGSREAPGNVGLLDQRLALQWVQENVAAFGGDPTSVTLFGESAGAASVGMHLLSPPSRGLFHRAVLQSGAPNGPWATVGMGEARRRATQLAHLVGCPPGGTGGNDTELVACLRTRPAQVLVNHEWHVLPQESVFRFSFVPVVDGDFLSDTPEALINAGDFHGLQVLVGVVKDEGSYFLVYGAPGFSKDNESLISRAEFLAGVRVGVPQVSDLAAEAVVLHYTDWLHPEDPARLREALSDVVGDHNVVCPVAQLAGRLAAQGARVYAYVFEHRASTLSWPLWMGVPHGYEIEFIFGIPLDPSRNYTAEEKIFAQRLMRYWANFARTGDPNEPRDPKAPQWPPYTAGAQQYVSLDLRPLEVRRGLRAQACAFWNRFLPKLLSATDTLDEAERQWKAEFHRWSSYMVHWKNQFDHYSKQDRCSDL
Outline: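 Cell-free colorimetric enzyme-activity assay; compounds read 0.33 hour after dosing, loss of signal vs DMSO baseline. Primary screen in duplicate at 25 uM single concentration, with active compounds retested in concentration series.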

[8] = biological target: human Caspase 10 (CASP10), CASP10 (gene 843) (UniProt Q92851); assay: NVS_ENZ_hCASP10: NovaScreen (NVS) Enzymatic Assay for human Caspase 10 (CASP10) (AID 2283133)
Chain of human Caspase 10 (CASP10), CASP10 (gene 843) (Q92851 whole entry, looked up): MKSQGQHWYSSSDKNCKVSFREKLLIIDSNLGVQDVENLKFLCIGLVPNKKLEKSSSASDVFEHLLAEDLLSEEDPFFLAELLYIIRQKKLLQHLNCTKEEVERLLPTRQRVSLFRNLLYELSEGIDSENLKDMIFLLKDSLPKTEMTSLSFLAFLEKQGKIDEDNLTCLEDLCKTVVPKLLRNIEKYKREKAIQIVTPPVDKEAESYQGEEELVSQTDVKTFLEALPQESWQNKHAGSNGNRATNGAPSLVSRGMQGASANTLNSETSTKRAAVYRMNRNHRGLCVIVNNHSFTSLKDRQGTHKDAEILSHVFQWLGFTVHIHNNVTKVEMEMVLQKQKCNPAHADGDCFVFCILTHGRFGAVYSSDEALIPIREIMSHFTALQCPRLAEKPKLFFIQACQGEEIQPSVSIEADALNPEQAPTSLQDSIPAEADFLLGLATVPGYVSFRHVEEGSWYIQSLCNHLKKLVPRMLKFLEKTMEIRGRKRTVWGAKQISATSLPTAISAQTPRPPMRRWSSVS
Procedure: NVS_ENZ_hCASP10 is a biochemical, single-readout assay that uses extracted gene-proteins from E. coli in a cell-free assay. Measurements were taken 1 hour after chemical dosing in a 96-well plate.NVS_ENZ_hCASP10 is one of one assay component(s) measured or calculated from the NVS_ENZ_hCASP10 assay. It is designed to make measurements of enzyme activity, a form of enzyme reporter, as detected with fluorescence intensity signals by Fluorescence technology.Data from the assay component NVS_ENZ_hCASP10 was analyzed into 1 assay endpoint. This assay endpoint, NVS_ENZ_hCASP10, was analyzed in the positive analysis fitting direction relative to DMSO as the negative control and baseline of activity. Using a type of enzyme reporter, loss-of-signal activity can be used to understand changes in the enzymatic activity as they relate to the gene CASP10. Furthermore, this assay endpoint can be referred to as a primary readout, because this assay has produced multiple assay endpoints where this one serves a enzymatic activity function. To generalize the intended target to other relatable targets, this assay endpoint is annotated to the protease intended target family, where the subfamily is cysteine protease. […]

How did the AC50 [1] turn out when `CCCCC(O)(Cn1cncn1)c1ccc(Cl)cc1Cl` (stereo not drawn) was run?
Its AC50 is 1850 nM (active).

What about the AC50 [2] of the same molecule?
Its AC50 is 1580 nM (active).

And the AC50 (rat CYP2C6, gene 293989)?
Its AC50 is 3590 nM (active).

What about the AC50 [3] of the same molecule?
The AC50 was 655 nM (active).

And the AC50 [4]?
The AC50 was 951 nM (active).

What about the AC50 [5] of the same molecule?
The AC50 was 4090 nM (active).

And the AC50 [6]?
The AC50 was 1600 nM (active).

For `O=c1n(Cl)c(=O)n(Cl)c(=O)n1Cl`, which outcome (Caspase-1 (Homo sapiens)) is on record?
The outcome was “inactive”.

With `COC(=O)c1c(C(F)F)nc(C(F)(F)F)c(C2=NCCS2)c1CC(C)C` as the molecule, how does the AC50 (rat CYP2C6, gene 293989) read?
The AC50 was 3590 nM (active).

And the AC50 [4]?
The AC50 was 5480 nM (active).

And the AC50 [6]?
The AC50 was 5420 nM (active).

What about the outcome (Caspase-1 (Homo sapiens)) of the same molecule?
Its outcome is “inactive”.

Which AC50 [4] does the source give for `Nc1cnn(-c2ccccc2)c(=O)c1Cl` here?
Its AC50 is 2370 nM (active).

With `COP(=S)(OC)SCn1nnc2ccccc2c1=O` as the molecule, how does the AC50 [1] read?
The AC50 was 419 nM (active).

What about the AC50 (rat CYP2C6, gene 293989) of the same molecule?
Its AC50 is 634 nM (active).

And the AC50 [3]?
Its AC50 is 3030 nM (active).

And the AC50 [4]?
Its AC50 is 6920 nM (active).

And the AC50 [5]?
Its AC50 is 7040 nM (active).

And the AC50 [6]?
Its AC50 is 393 nM (active).

And the outcome [7]?
The outcome was “inactive”.

`CO/N=C(/C1=NOCCO1)c1ccccc1Oc1ncnc(Oc2ccccc2Cl)c1F` was tested. Which AC50 [1] did it give?
The AC50 was 779 nM (active).

What about the AC50 (rat CYP2C6, gene 293989) of the same molecule?
The AC50 was 1740 nM (active).

What about the AC50 [6] of the same molecule?
The AC50 was 1180 nM (active).

Which AC50 [1] does the source give for `CC(C)N1C(=O)N(c2ccccc2)CSC1=NC(C)(C)C` here?
The AC50 was 3970 nM (active).

What does the source list for `COC(=O)N(C(=O)N1CO[C@@]2(C(=O)OC)Cc3cc(Cl)ccc3C2=N1)c1ccc(OC(F)(F)F)cc1`?
AC50 [2]: 332 nM (active); outcome [8]: inactive

For `CCNC(=O)NC(=O)C(C#N)=NOC`, which outcome [5] is on record?
Its outcome is “inactive”.

What about the outcome [7] of the same molecule?
The outcome was “inactive”.

For `COc1cc(OC)nc(NC(=O)NS(=O)(=O)c2ncccc2OCC(F)(F)F)n1`, which outcome (Caspase-1 (Homo sapiens)) is on record?
The outcome was “inactive”.

How did the AC50 (rat CYP2C6, gene 293989) turn out when `CC(C)NC(=O)N1CC(=O)N(c2cc(Cl)cc(Cl)c2)C1=O` was run?
Its AC50 is 2380 nM (active).

How did the AC50 (rat CYP2C6, gene 293989) turn out when `CCOP(=S)(OCC)Oc1nc(Cl)n(C(C)C)n1` was run?
Its AC50 is 837 nM (active).

And the AC50 [5]?
The AC50 was 5760 nM (active).

What about the AC50 [6] of the same molecule?
Its AC50 is 1140 nM (active).

Which AC50 (rat CYP2C6, gene 293989) does the source give for `CSC(=O)c1c(C(F)F)nc(C(F)(F)F)c(C(=O)SC)c1CC(C)C` here?
The AC50 was 2990 nM (active).

With `CCNP(=S)(OC)O/C(C)=C/C(=O)OC(C)C` (stereo not drawn) as the molecule, how does the AC50 [1] read?
Its AC50 is 1240 nM (active).

What about the AC50 [2] of the same molecule?
Its AC50 is 10000 nM (active).

What about the AC50 (rat CYP2C6, gene 293989) of the same molecule?
The AC50 was 151 nM (active).

And the AC50 [3]?
Its AC50 is 7310 nM (active).

And the AC50 [5]?
Its AC50 is 5410 nM (active).

What about the AC50 [6] of the same molecule?
Its AC50 is 528 nM (active).

What about the outcome (Caspase-1 (Homo sapiens)) of the same molecule?
Its outcome is “inactive”.

`COC(=O)NC(=S)Nc1ccccc1NC(=S)NC(=O)OC` was tested. Which AC50 [6] did it give?
Its AC50 is 7250 nM (active).

For `CC1(C)CON(Cc2ccccc2Cl)C1=O`, which outcome [7] is on record?
Its outcome is “inactive”.
